# Only some compounds are listed: those with a hit (about 1.3% of all), similar ones and a draw of the others.
# NCOA3 inh: SRC3 coactivator transcriptional activity inhibitors, primary screen, cell-based, luminescence. Nuclear receptor coactivator 3 (Homo sapiens), Q9Y6Q9. HEK293 GAL4-SRC3 luciferase reporter. inhibition, % at 3.6 µM. hit rate 0.17% among 360,000. AID 588352, 2011;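 active = inhibition above a per-campaign cutoff, the mean of all compounds plus 3 SD, cut at about 60% in these data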;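 also: 0% = DMSO-treated cells and 100% = gossypol-treated cells at 36 µM; higher means less SRC3-driven luciferase light from the GAL4 reporter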
# LRH-1 inv ag: LRH-1 (NR5A2) inverse agonists, primary screen, cell-based, luminescence, HEK293T, StAR-luciferase reporter; hit rate 0.13% among 360,000; LRH-1 transfected, 24 h; inhibition, % at 3.6 µM;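 active = inhibition above the mean inhibition of all tested compounds plus 3 SD, cut at about 73% in these data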;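 also: 0% = DMSO wells and 100% = reporter-only cells lacking LRH-1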
# SRC2 inh: inhibition of GAL4-SRC2 driven luciferase reporter, primary screen, SRC2 inhibitor project, cell-based, luminescence; Nuclear receptor coactivator 2 (Homo sapiens), Q15596; HEK293 GAL4-SRC2 luciferase reporter; hit rate 0.17% among 370,000; inhibition, % at 9 µM; AID 651957, 2012;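 active = inhibition above the mean inhibition of all tested compounds plus 3 SD, set per campaign, cut at about 52% in these data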;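 also: 0% = DMSO treated cells and 100% = cells given Gossypol at 36 µM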
# Gli-Sufu antag: Gli-Sufu pathway antagonists, primary screen, luciferase luminescence, Sufu-KO-LIGHT cells, uHTS | AID 588413, 2011 | Sufu-KO-LIGHT fibroblasts, Gli luciferase reporter luminescence | inhibition, % at 5 µM | hit rate 0.74% among 340,000;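 active = inhibition above about 55%, limit read from the data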;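 also: 0% = DMSO-treated cells and 100% = wells with medium but no cells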
# NCOA1 inh: SRC1 coactivator transcriptional activity inhibitors, primary screen, cell-based, luminescence; Nuclear receptor coactivator 1 (Homo sapiens), Q15788; HEK293 GAL4-SRC1 luciferase reporter; hit rate 0.12% among 360,000; AID 588354, 2011; inhibition, % at 3.6 µM;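 active = inhibition above the campaign mean plus 3 SD, with each screening campaign given its own cutoff, cut at about 60% in these data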;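 also: 0% = DMSO treated cells and 100% = gossypol at 36 µM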
# NR2F2 inh: NR2F2 transcriptional activity inhibitors, primary screen, cell-based, luciferase reporter, HEK293T, luminescence. COUP transcription factor 2 (Homo sapiens), P24468. hit rate 0.7% among 370,000. inhibition, % at 8.6 µM. AID 686940, 2013. HEK293T NGFI-A luciferase reporter;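 active = inhibition above a per-plate cutoff, mean inhibition of test wells between control levels plus 3 SD, cut at about 38% in these data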;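 also: cells cotransfected with COUP-TFII expression vector driving the NGFI-A reporter; 0% = median of COUP-TF2 test wells and 100% = reporter-only cells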
# Target sequence (P24468 whole entry, looked up): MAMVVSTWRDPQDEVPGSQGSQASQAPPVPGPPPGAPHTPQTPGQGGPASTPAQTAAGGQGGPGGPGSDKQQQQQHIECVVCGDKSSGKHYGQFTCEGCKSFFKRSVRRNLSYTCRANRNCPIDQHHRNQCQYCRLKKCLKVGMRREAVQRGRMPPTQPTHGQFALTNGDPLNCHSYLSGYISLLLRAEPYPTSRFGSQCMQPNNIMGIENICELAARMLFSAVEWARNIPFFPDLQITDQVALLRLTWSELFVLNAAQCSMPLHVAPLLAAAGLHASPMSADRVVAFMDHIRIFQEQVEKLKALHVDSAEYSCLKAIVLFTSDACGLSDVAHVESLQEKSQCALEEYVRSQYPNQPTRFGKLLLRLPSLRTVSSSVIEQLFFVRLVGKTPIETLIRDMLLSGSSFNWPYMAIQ
# Gal4-VP16 ctr: Gal4-VP16 luciferase reporter inhibitors, counter-screen for COUP-TFII antagonist project, cell-based, luminescence, HEK293. shares compounds with NR2F2 inh. inhibition, % at 8.5 µM. hit rate 25% among 2,500; in the data active = inhibition above about 13%
# COUP-TFII conf: NR2F2 transcriptional activity inhibitors, confirmation, cell-based, luciferase reporter, HEK293, triplicate. HEK293 NGFI-A luciferase reporter, luminescence. shares compounds with NR2F2 inh. hit rate 45% among 2,500. inhibition, % at 8.5 µM;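 active = mean inhibition over three repeats above a set limit taken from the earlier primary screen, cut at about 38% in these data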;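 also: 100% = cells given the luciferase reporter alone without the COUP-TF2 vector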
# Active calls of the source: *; x = no result shown.
SMILES,NCOA3 inh,LRH-1 inv ag,SRC2 inh,Gli-Sufu antag,NCOA1 inh,NR2F2 inh,Gal4-VP16 ctr,COUP-TFII conf
O=C(Nc1ccc(Cl)cc1)C1CCCN1S(=O)(=O)c1cccc2cccnc12 (stereo unspecified),x,x,6,x,x,16,x,x
Cc1ccc(NC(=O)c2ccc(F)cc2)cc1S(=O)(=O)N1CCCCCC1,4,6,12,6,-10,24,x,x
COC(=O)[C@]12C[C@H](CC(=O)NCCCCc3ccccc3)C(=O)N(CCc3ccc(OC)c(OC)c3)C1=C[C@H](COCc1ccccc1)O[C@@H]2C,x,x,1,x,x,1,x,x
COc1ccc(-n2c(COc3ccccc3)nnc2SCC(=O)Nc2ccccc2-c2ccccc2)cc1,x,x,5,x,x,14,x,x
Cc1cccc(-c2nnc3n2N=C(c2ccccc2)CS3)c1,13,29,10,6,-10,14,x,x
COc1cccc(CCN2CCC(CNS(=O)(=O)c3cc(-c4cc(C)no4)ccc3OC)CC2)c1,27,6,14,42,-8,37*,-11,8
O=C(NC1CCCCN(Cc2cccc(Cl)c2)C1=O)c1ccc2ccccc2c1 (stereo unspecified),x,x,-6,x,x,-7,x,x
O=C(C(=O)N1CCC(CNS(=O)(=O)c2ccc(C(F)(F)F)cc2)CC1)c1cc2ccccc2o1,x,x,-8,x,x,22,x,x
CN(C(=O)OC(C)(C)C)c1ccc(-c2nc3ccccc3s2)cc1,87*,85*,85*,90*,86*,97*,87*,107*
CC1=C(C(=O)NC2CCCc3c2cnn3-c2ccc(F)cc2F)OCCO1 (stereo unspecified),28,35,21,24,-2,47*,-3,26
O=[N+]([O-])c1nn(-c2ccc3c(c2)OCCO3)n(O)c1=Nc1ccccc1,85*,94*,84*,x,76*,91*,-105,35
CN(Cc1cccc2ccccc12)C(=O)c1cc(COc2c(F)cccc2F)on1,14,-11,1,5,-3,7,x,x
COc1ccc(/C=C/S(=O)(=O)NC2CCCC2)c(CNC(=O)OC(C)(C)C)c1,x,x,-4,x,x,3,x,x
CCCCCCCn1c2c(c(=N)c3ccccc31)CCC2,64*,79*,9,89*,40,74*,25*,75*
Cc1ccc(Cl)cc1N1CCN(C(=O)CCS(=O)(=O)c2ccc3c(c2)NC(=O)CO3)CC1,14,4,42,24,10,54*,-3,24
CC(=O)Nc1ccc(NC(=S)NC(=O)/C=C/c2ccc(Cl)cc2)cc1,4,-15,-24,-6,2,14,x,x
Cc1ccc(C)c(N2CCN(C(=O)c3ccc(CSc4nc5ccncc5[nH]4)cc3)CC2)c1,0,-11,-3,4,15,29,x,x
CN(C)S(=O)(=O)N1CCC(Oc2ccc(C(=O)NC3CCCCC3)cc2)CC1,5,15,-10,4,1,-10,x,x
Cc1c(/C(O)=C2\C(=O)C(=O)N(CCCN(C)C)C2c2ccccc2)cnn1-c1ccccc1 (stereo unspecified),28,30,33,9,25,51*,1,10
CCCn1c(NC(=O)c2ccc(Cl)c(S(=O)(=O)N3CCCC3)c2)nc2ccccc21,-9,-1,21,-2,-33,44*,-8,15
CCN(C(C)=O)c1cnc(C=NNC(N)=S)c2ccccc12,41,66,-10,44,16,2,x,x
COc1ccc(/C=C2\CC/C(=C\c3ccc(OC)c(OC)c3)C2=O)cc1OC,51,7,65*,-15,45,51*,32*,50*
CC[C@H](C)[C@@H]1NC(=O)[C@@H](CC(C)C)NC(=O)[C@H](C(C)C)NC(=O)[C@H]2CSSC[C@H](NC1=O)C(=O)N2,95*,103*,94*,x,96*,106*,96*,112*
CC(C)(C)c1ccc(Oc2ccc(NC(=O)c3ccccc3C(=O)O)cn2)cc1,47,35,85*,43,34,80*,47*,19
O=S(=O)(NCc1cn2ccsc2n1)c1ccc(Oc2ccccc2)cc1,28,44,20,-26,28,42*,9,30
SMILES,NCOA3 inh,LRH-1 inv ag,SRC2 inh,Gli-Sufu antag,NCOA1 inh,NR2F2 inh,Gal4-VP16 ctr,COUP-TFII conf
CCCCCn1c(=O)[nH]c2cc(C(=O)N3CCN(Cc4ccc5c(c4)OCO5)CC3)ccc2c1=O,10,44,14,57*,15,58*,2,64*
O=C(Nc1sc2c(c1C(=O)O)CCCC2)c1ccc(F)cc1,44,30,-58,-18,0,0,x,x
O=C(COc1ccc(C(=O)c2ccccc2)cc1)Nc1cccnc1,4,38,19,-13,-1,66*,6,60*
COC(=O)[C@]12C[C@H](CC(=O)NCCc3ccccc3OC)C(=O)N(CCC3=CCCCC3)C1=C[C@H](C1CCCC1)O[C@@H]2C,x,x,12,x,x,-26,x,x
CCCOc1ncnc2c1[nH]c1ccccc12,-5,-2,7,12,-27,40*,-41,-1
C[C@@H]1CN([C@@H](C)CO)C(=O)CCCn2cc(nn2)CO[C@H]1CN(C)C(=O)Nc1ccnc(N2CCOCC2)c1,x,x,9,x,x,-12,x,x
CC(C)c1ccc(NC2CCCN(C(=O)c3n[nH]c4c3CCC4)C2)cc1 (stereo unspecified),-11,28,14,3,1,38*,-5,24
O=C(Nc1ccc(-c2cn3ccsc3n2)cc1)c1ccc(F)c(S(=O)(=O)N2CCOCC2)c1,29,-36,30,11,4,47*,-22,-13
N#Cc1cccc(Cn2ccc3ccc(-c4ccc5ccn(Cc6cccc(C#N)c6)c5c4)cc32)c1,x,x,-15,x,x,-1,x,x
CC(=O)Nc1ccc(NC(=O)COc2ccc(-c3ccc(C#N)cc3)cc2)cc1,10,11,16,17,2,9,x,x
CC(C)Oc1cccc(C(=O)C2CCCN(Cc3cnc(N4CCOCC4)s3)C2)c1 (stereo unspecified),10,27,10,19,-10,37*,-1,15
Cc1ccc(NC(=O)C2CCN(c3nnc(-n4cccc4)s3)CC2)cc1C,x,x,2,x,x,17,x,x
COc1ccccc1N1CCN(Cc2cc(Br)c(O)c3ncccc23)CC1,54,73*,28,58*,46,47*,2,15
CC(=O)Nc1cccc(OCC(O)Cn2c(C)nc3ccccc32)c1 (stereo unspecified),21,9,0,-4,10,1,x,x
CC1(Cc2ccc3ccccc3n2)C(=O)Nc2ccc(OC(F)(F)F)cc21 (stereo unspecified),-1,16,14,x,-1,90*,0,10
